Test results: PubChem BioAssay
Where “and” joins values, the source holds several entries; their conditions need not be identical. Equal values may be shown once. The source holds several records for some structures; these can differ, active in one and inactive in another. Calls of active or inactive are those of the source. Unless noted, the rule behind the calls is not given here.

Legend:
[1] = HepG2 liver cancer cell viability effects, profiling panel, resazurin fluorescence, 24 h, PK04 Diversity Set (AID 1172); conditions: higher = more signal; note: test concentration not given here
[2] = basal S. cerevisiae growth modulation, no modifier, primary screen, OD600, strain BY4716, 24 h, basal condition (AID 1173); conditions: OD600, 24 h, higher = more signal, called active from +8 up or from −8 down
[3] = MM1S myeloma cell viability, profiling panel, resazurin fluorescence, basal, 24 h, PK04 Diversity Set (AID 1174); conditions: higher = more signal, called active from +8 up or from −8 down;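 note: MM1S multiple myeloma cell line; test concentration not given here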
[4] = target: Dihydroorotate dehydrogenase (quinone), mitochondrial (Plasmodium falciparum (isolate 3D7)) (UniProt Q08210); assay: PfDHODH enzyme inhibitors, primary screen, biochemical, C-terminal His tag, absorbance 600 nm (AID 1175); conditions: DCIP absorbance 600 nm, higher = more signal, called active from +8 up or from −8 down;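 note: recombinant parasite enzyme with a five histidine tag at its C terminus; test concentration not given here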
Chain of Dihydroorotate dehydrogenase (quinone), mitochondrial (Plasmodium falciparum (isolate 3D7)) (Q08210 whole entry, looked up): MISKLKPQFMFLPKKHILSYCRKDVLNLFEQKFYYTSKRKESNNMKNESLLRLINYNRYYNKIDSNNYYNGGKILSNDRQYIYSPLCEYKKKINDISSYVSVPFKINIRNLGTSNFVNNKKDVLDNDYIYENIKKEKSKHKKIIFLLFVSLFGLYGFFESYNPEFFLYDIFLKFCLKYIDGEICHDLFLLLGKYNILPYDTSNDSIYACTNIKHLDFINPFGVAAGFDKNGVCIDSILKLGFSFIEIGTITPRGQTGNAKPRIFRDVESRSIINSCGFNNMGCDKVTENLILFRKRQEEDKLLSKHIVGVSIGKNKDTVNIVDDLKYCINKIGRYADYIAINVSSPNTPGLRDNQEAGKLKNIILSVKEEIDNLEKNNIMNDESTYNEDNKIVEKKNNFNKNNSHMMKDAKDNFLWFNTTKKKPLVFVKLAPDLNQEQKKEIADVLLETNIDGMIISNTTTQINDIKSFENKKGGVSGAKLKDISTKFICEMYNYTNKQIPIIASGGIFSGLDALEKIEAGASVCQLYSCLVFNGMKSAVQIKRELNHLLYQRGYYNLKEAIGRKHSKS

[5] = P. aeruginosa biofilm formation inhibitors, primary screen, strain PAO1, LB-PBS medium, absorbance 600 nm (AID 1176); note: test concentration not given here; conditions: P. aeruginosa PAO1 growth/biofilm, A600, 12 h; higher = more signal
[6] = S. cerevisiae RM11-1a growth modifiers, primary screen, strain RM11-1a, OD600, basal, 24 h (AID 1177); conditions: OD600, 24 h, higher = more signal, called active from +8 up or from −8 down;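 note: cultures grown under basal conditions with no added stressor; test concentration not given here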
[7] = E. coli acrAB mutant growth effects, primary screen, E. coli filamentation inducers, strain DRC39, OD650, 24 h (AID 1178); conditions: higher = more signal, called active from +8 up or from −8 down;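 note: growth measured as culture turbidity by optical density at 650 nm; test concentration not given here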
[8] = E. coli acrAB mutant growth effects, primary screen, E. coli filamentation inducers, strain DRC39, OD650, 48 h (AID 1179);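 note: screen aims at cell division blockers that make cells filament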; conditions: E. coli DRC39 delta-acrAB growth, higher = more signal, called active from +8 up or from −8 down
[9] = RPMI8226 myeloma cell viability, profiling panel, resazurin fluorescence, basal, 24 h, PK04 Diversity Set (AID 1180); conditions: higher = more signal;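 note: RPMI8826 multiple myeloma cell line at 5000 cells per well; test concentration not given here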
[10] = target: E3 ubiquitin-protein ligase XIAP (Homo sapiens) (UniProt P98170); assay: XIAP binders, primary screen, biophysical, small-molecule microarray, fluorescence 635 nm (AID 1181); conditions: small-molecule microarray binding, higher = more signal;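 note: score merges 667 nm emission and signal to noise over triplicate slides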
Chain of E3 ubiquitin-protein ligase XIAP (Homo sapiens) (P98170 whole entry, looked up): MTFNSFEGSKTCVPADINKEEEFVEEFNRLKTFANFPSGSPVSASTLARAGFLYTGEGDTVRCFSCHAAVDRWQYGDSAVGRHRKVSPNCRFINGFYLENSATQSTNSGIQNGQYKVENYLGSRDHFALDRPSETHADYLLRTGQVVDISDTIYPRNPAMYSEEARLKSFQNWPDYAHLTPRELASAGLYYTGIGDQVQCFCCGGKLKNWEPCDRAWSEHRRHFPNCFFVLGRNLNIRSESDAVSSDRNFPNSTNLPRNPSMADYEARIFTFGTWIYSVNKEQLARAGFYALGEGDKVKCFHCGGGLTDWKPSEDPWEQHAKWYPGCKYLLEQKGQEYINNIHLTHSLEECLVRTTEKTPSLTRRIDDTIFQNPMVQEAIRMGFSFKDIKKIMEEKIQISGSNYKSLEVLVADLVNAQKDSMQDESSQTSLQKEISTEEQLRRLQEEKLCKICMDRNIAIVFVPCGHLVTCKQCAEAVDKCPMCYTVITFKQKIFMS

Structure (SMILES) | z-score [1] | z-score [2] | z-score [3] | composite z-score [4] | z-score [5] | z-score [6] | z-score [7] | z-score [8] | z-score [9] | composite z-score [10]
C=CCN(Cc1ccccc1)C(=O)C(c1cccs1)N(C(=O)/C=C\C(=O)O)c1c(Cl)cccc1CO (stereo not given) | 0.201 and -0.418 | -0.0348 (inactive) and -0.539 (inactive) | 0.258 (inactive) and -0.385 (inactive) | 0.607 (inactive) and 1.16 (inactive) | 0.165 (inactive) and -0.208 (inactive) | 0.0233 (inactive) and -0.276 (inactive) | 0.759 (inactive) and 0.391 (inactive) | -1.34 (inactive) and 0.456 (inactive) | -0.124 and -1 | -0.0172 and -0.359
C=CCN(CCCCC)C(=O)C(c1cccs1)N(C(=O)/C=C\C(=O)O)c1c(Cl)cccc1CO (stereo not given) | -0.939 and -0.559 | -0.69 (inactive) and -0.768 (inactive) | -0.18 (inactive) and -0.317 (inactive) | 0.401 (inactive) and 0.461 (inactive) | -0.0837 (inactive) and -0.677 (inactive) | -0.0138 (inactive) and -0.374 (inactive) | 0.246 (inactive) and 0.0068 (inactive) | 0.425 (inactive) and 0.212 (inactive) | -0.394 and -0.42 | -0.158 and -0.378
C=CCN1C(=O)[C@]2(O[C@H](CCn3cc(CCO)nn3)[C@@H]([Si](C)(C)c3ccc(OC)cc3)[C@@H]2C)c2cc(N3C(=O)c4cccc5cccc3c45)ccc21 | -6.38 and -6.41 | 1.99 (inactive) and 1.56 (inactive) | -9.01 (active) and -9.12 (active) | 1.19 (inactive) and 1.35 (inactive) | 0.355 (inactive) and 1.15 (inactive) | 4.03 (inactive) and 3.23 (inactive) | 1.91 (inactive) and 1.72 (inactive) | 0.906 (inactive) and 0.389 (inactive) | -6.26 and -6.25 | -0.178 and 0.0256
O=C(NN=C1C[C@@H](O)[C@@H](O)[C@@H]2[C@@H]3C(=O)N(Cc4ccc5c(c4)OCO5)C(=O)[C@@H]3CC[C@H]12)OCc1ccccc1 | -0.0124 | 0.0375 (inactive) | -0.203 (inactive) | -1.62 (inactive) | -0.437 (inactive) | 0.273 (inactive) | 0.883 (inactive) | 1.4 (inactive) | -0.2 | 0.106
CC(C)CON=C1C[C@@H](O)[C@@H](O)[C@@H]2[C@@H]3C(=O)N(c4cccc(Oc5ccccc5)c4)C(=O)[C@@H]3CC[C@H]12 | 0.608 | 0.121 (inactive) | 0.768 (inactive) | -0.564 (inactive) | 0.34 (inactive) | 0.79 (inactive) | 0.85 (inactive) | 0.0947 (inactive) | 1.33 | -0.055
C=CCN(CCCCC)C(=O)C1N(C(C)(C)CO)C(=O)C2C(C(=O)O)C3C=CC21O3 (stereo not given) | -0.839 and -0.382 | 0.579 (inactive) and -0.295 (inactive) | -1.09 (inactive) and -0.64 (inactive) | 0.457 (inactive) and -0.446 (inactive) | -0.91 (inactive) and -1.08 (inactive) | -1.01 (inactive) and -1.15 (inactive) | -0.62 (inactive) and 0.193 (inactive) | -0.396 (inactive) and 0.2 (inactive) | -0.725 and -0.827 | -0.0387 and -0.245
O=C1C[C@]2(c3ccc([N+](=O)[O-])cc3)C(=O)N(Cc3ccccc3)c3cc(CO)ccc3[C@H]2N1C1CCCCC1 | 0.981 and -0.766 | -0.0998 (inactive) and -0.919 (inactive) | 0.0351 (inactive) and -0.743 (inactive) | -2.77 (inactive) and 0.496 (inactive) | 0.599 (inactive) and 1.21 (inactive) | 0.029 (inactive) and -0.21 (inactive) | 0.512 (inactive) and 0.2 (inactive) | 0.566 (inactive) and -0.0186 (inactive) | 0.702 and -0.966 | 2.56 and 0.144
C[C@@]1([C@@H](NC(=O)Cc2ccccc2)c2ccc(-c3ccccc3)cc2)C[C@H]1C1CCCCC1 | -1.11 and 1.82 and -1 | 0.332 (inactive) and 0.351 (inactive) and 1.3 (inactive) | -0.506 (inactive) and 1.03 (inactive) and -1.05 (inactive) | -4.04 (inactive) and -0.594 (inactive) and -0.535 (inactive) | 2.92 (inactive) and 1.4 (inactive) and 1.18 (inactive) | 1.75 (inactive) and 0.465 (inactive) and 1.58 (inactive) | -0.305 (inactive) and -0.278 (inactive) and -1.43 (inactive) | -0.0393 (inactive) and -0.777 (inactive) and -0.74 (inactive) | -3.36 and 2.84 and -1.47 | 0.102 and 0.0464 and -0.02
C=C[C@@H](OC)[C@H](O)c1ccc(O)c(F)c1 | 0.097 and -0.0575 | -8.11 (active) and -7.12 (inactive) | 0.0746 (inactive) and 0.161 (inactive) | 0.789 (inactive) and -1.04 (inactive) | 0.826 (inactive) and 0.143 (inactive) | 1.17 (inactive) and -1.07 (inactive) | 0.407 (inactive) and 0.707 (inactive) | 0.27 (inactive) and 0.965 (inactive) | -0.0761 and 0.295 | -0.195 and 0.0027
